This passage reports inhibition results from PubChem BioAssay.

The structures appear in SMILES notation. Values without a mark were called inactive. How the calls were made is not given here.

In the test the target is Pantothenate synthetase (Mycobacterium tuberculosis (strain ATCC 25618 / H37Rv)) (UniProt P9WIL5). Nature of the test: Recombinant Mtb pantothenate synthetase (PanC) inhibitors, coupled enzyme, confirmatory (AID 375).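 Further: 0% = full reaction with vehicle and 100% = no enzyme background.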 The note with it: coupled enzyme assay; at 10 µM, active compounds read high.
Sequence of Pantothenate synthetase (Mycobacterium tuberculosis (strain ATCC 25618 / H37Rv)) (P9WIL5 whole entry, looked up): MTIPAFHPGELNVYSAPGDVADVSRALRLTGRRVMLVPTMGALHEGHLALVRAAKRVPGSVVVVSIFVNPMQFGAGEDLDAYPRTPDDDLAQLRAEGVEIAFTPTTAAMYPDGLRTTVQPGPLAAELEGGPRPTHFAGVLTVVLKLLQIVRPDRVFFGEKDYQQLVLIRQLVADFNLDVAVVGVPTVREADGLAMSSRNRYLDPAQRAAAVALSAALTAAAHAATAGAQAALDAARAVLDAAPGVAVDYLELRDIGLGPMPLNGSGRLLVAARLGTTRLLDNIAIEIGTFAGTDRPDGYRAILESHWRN
Regarding `O=c1cc(C(F)F)oc2c1ccc1ccccc12`, the inhibition is 0%. To `COc1ccc(C(=O)c2ccc(OC)c(N)c2)cc1N` belongs 0%; to `COC(=O)c1cn(C(=O)OC)c2ccccc12`, 7%.

For `CC(C)(C)NC(=O)NC(=O)COc1ccccc1C#N`, the inhibition was 3%. Then `Cc1cc(N2C(=O)C(=O)/C(=C(/O)c3ccc(F)cc3)C2c2ccc(F)cc2)no1` (stereo not given), with 0%; and `Cc1ccc(-n2ncc3c(=O)n(CC(=O)NC4CCCCC4)cnc32)cc1C`, with 12%. For `CC1=C(C)CC2C(=O)N(c3cccc4ccccc34)C(=O)C2C1` (stereo not given), the inhibition was 0%. Then `CCOC(=O)N1CCN(C(=O)CSCC(=O)Nc2nc(-c3ccc(OC)cc3)cs2)CC1`, with 0%; and `CCN1CCN(C(=O)c2ccc3c(=O)n(CCC4=CCCCC4)c(=O)[nH]c3c2)CC1`, with 0%; and `Cc1cc(O)c(NC(=O)c2ccc(Br)o2)cc1C`, with 11%.

As to `COCCn1c(SCC(=O)N(C(C)C)C(C)C)nnc1-c1cc2ccccc2cc1O`, the inhibition is 0%.

Turning to `COc1cc(OC)cc(-c2nc(N)n[nH]2)c1`, the inhibition was 0%.

Take `O=C1c2ccccc2-c2nc3ncnn3c(-c3ccccc3)c21`: the inhibition was 0%.

In the case of `CNC(=O)CC(C(=O)O)c1ccc(OCC(C)C)cc1` (stereo not given), the inhibition was 1%.

On to `CCc1[nH]nc2c1C(c1cccc(OC(=O)N3CCOCC3)c1)C(C#N)=C(N)O2` (stereo not given), for which the inhibition is 1%. To `O=S(=O)(c1ccc(N2CCN(c3ccc(F)cc3)CC2)cc1)N1CCCC1` belongs 0%; to `Oc1c(I)cc(I)c2cccnc12`, 2%. To `Cc1csc2nc3ccccc3c(=O)n12` belongs 11%; to `Cc1ccc(OCc2nnc(SCC(=O)N3CCOCC3)n2C)cc1`, 0%. To `CSc1nc2c(ccc3ccccc32)o1` belongs 2%; to `C=CCn1c(=O)c2ccccc2n2c(SC(C)C(=O)Nc3nc(-c4ccccc4)cs3)nnc12` (stereo not given), 4%.

Take `N#CCCn1ccc(NC(=O)c2ccc(Cl)cc2)n1`: the inhibition is 0%. Then `Cc1cc2c(=O)n(CC(=O)N3CCN(c4ccccc4)CC3)cnc2s1`, with 0%.

With `COc1ccc(OC)c(C2=NOC(C(=O)NCCN3CCOCC3)C2)c1` (stereo not given), the inhibition was 0%.

In the case of `CCOc1ccc(NC(=O)c2ccccc2O)cc1`, the inhibition was 0%. Then `Cc1cc(N2CCOCC2)nc2ccc(NC(=O)C3CCC(C)CC3)cc12` (stereo not given), with 0%; and `COC(=O)CC1SCCNC1=O` (stereo not given), with 0%. Then `S=c1[nH]ncn1-c1ccccn1`, with 5%; and `CC1(C)NC(=O)N(CCOc2cccc(Cl)c2Cl)C1=O`, with 0%. Then `COc1ccc(Cn2c(C)nc3c(c2=O)c2nc4ccccc4nc2n3Cc2ccco2)cc1`, with 9%; and `COc1ccc(N2C(=O)CC(N3CCCC4CCCCC43)C2=O)cc1` (stereo not given), with 0%. Turning to `CC(=O)c1cc(-c2ccccc2)n(CC(=O)N2CCC(N3CCCCC3)CC2)c1C`, the inhibition is 0%. To `O=C(c1ccco1)N1CCN(c2cccc(Cl)c2)CC1` belongs 0%. Regarding `O=C(NCc1ccco1)Nc1ccc2nsnc2c1`, the inhibition is 6%. Then `N[C@@H](C(=O)N[C@@H]1C(=O)N2C(C(=O)O)=C(Cl)CS[C@H]12)c1ccccc1`, with 2%; and `CC1c2nc3ccccc3n2C(CC(=O)NCc2ccccn2)C(=O)N1Cc1ccccc1` (stereo not given), with 0%; and `CN(C)c1ccc(CNn2cnnc2)cc1`, with 2%. To `COCCn1c(N)c(C(=O)Nc2sc3c(c2C(=O)OC)CCCC3)c2nc3ccccc3nc21` belongs 1%; to `COC(=O)/C=c1\sc2ncnn2c1=O`, 0%. To `O=S(=O)(c1cccc2c(S(=O)(=O)N3CCCC3)cccc12)N1CCCC1` belongs 0%.
